Data from PubChem BioAssay AID1159580 (chemical genetic matrix, 2015).
“And” between values parts separate entries of the source, which are not always exact repeats. Equal values may be shown once. Screen size: about 5,500 compounds; about 2,000 (36%) were called active. Not shown: some 18% with an inconclusive outcome. No stated cut-off is given here; in the data, active means normalized growth mostly below about 0.91 (no sharp cut-off); inconclusive means no clear call, values can overlap the other calls; inactive means mostly above about 0.92. The list shows a part of the results.

Experiment: chemical genetic growth profiling, strain panel (AID 1159580);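 further: tested at 20 µM; growth read once vehicle control cultures reached saturation at 30 °C; 1 = growth at the plate median or of vehicle wells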
Details: S. cerevisiae deletion strains, growth OD

Measured: normalized growth

Cc1cc(N)c2ccccc2[n+]1CCCCCCCCCC[n+]1c(C)cc(N)c2ccccc21
active: locus YAL013W, strain DEP1, stronger effect = lower value 0.0603 | locus YAL021C, strain ccr4, stronger effect = lower value 0.0693 | locus YAL026C, strain drs2, stronger effect = lower value 0.0714 | locus YAL030W, strain snc1, stronger effect = lower value 0.0625 | locus YAL040C, strain CLN3, stronger effect = lower value 0.0761 | locus YBL061C, strain skt5, stronger effect = lower value 0.066 | locus YBR009C, strain hhf1, stronger effect = lower value 0.0696 | locus YBR021W, strain FUR4, stronger effect = lower value 0.0907 | locus YBR023C, strain chs3, stronger effect = lower value 0.0647 | locus YBR171W, strain sec66, stronger effect = lower value 0.0836 | locus YBR229C, strain ROT2, stronger effect = lower value 0.0499 | locus YBR231C, strain swc5, stronger effect = lower value 0.0655 | locus YBR279W, strain paf1, stronger effect = lower value 0.105 | locus YCL011C, strain gbp2, stronger effect = lower value 0.0611 | locus YCL016C, strain dcc1, stronger effect = lower value 0.0686 | locus YCL029C, strain bik1, stronger effect = lower value 0.0664 | locus YCL061C, strain MRC1 (second series), stronger effect = lower value 0.0482 | locus YCL061C, strain MRC1, stronger effect = lower value 0.0691 | locus YCL069W, strain vba3, stronger effect = lower value 0.0657 | locus YCR088W, strain abp1, stronger effect = lower value 0.0654 | locus YDL005C, strain med2, stronger effect = lower value 0.0789 | locus YDL035C, strain GPR1, stronger effect = lower value 0.0543 | locus YDL040C, strain nat1, stronger effect = lower value 0.0635 | locus YDL074C, strain BRE1, stronger effect = lower value 0.0853 | locus YDL101C, strain DUN1, stronger effect = lower value 0.0584 | locus YDL134C, strain PPH21, stronger effect = lower value 0.0503 | locus YDL185W, strain tfp1, stronger effect = lower value 0.0607 | locus YDL192W, strain arf1, stronger effect = lower value 0.0659 | locus YDR001C, strain nth1, stronger effect = lower value 0.0643 | locus YDR069C, strain doa4, stronger effect = lower value 0.0664 | locus YDR101C, strain arx1, stronger effect = lower value 0.0626 | locus YDR137W, strain rgp1, stronger effect = lower value 0.0886 | locus YDR150W, strain NUM1, stronger effect = lower value 0.0524 | locus YDR159W, strain sac3, stronger effect = lower value 0.0966 | locus YDR162C, strain NBP2, stronger effect = lower value 0.0484 | locus YDR195W, strain ref2 0.14 | locus YDR297W, strain sur2, stronger effect = lower value 0.0628 | locus YDR318W, strain mcm21, stronger effect = lower value 0.0702 | locus YDR334W, strain swr1, stronger effect = lower value 0.0697 | locus YDR335W, strain msn5, stronger effect = lower value 0.0637 | locus YDR363W, strain ESC2, stronger effect = lower value 0.0798 | locus YDR388W, stronger effect = lower value 0.0589 | locus YDR392W, strain spt3, stronger effect = lower value 0.104 | locus YDR502C, strain sam2, stronger effect = lower value 0.066 | locus YEL003W, strain gim4, stronger effect = lower value 0.0587 | locus YEL037C, strain rad23, stronger effect = lower value 0.06 | locus YEL061C, strain CIN8 (second series), stronger effect = lower value 0.066 | locus YEL061C, strain CIN8, stronger effect = lower value 0.0508 | locus YER002W, strain NOP16, stronger effect = lower value 0.0717 | locus YER015W, strain faa2, stronger effect = lower value 0.064 | locus YER016W, strain bim1, stronger effect = lower value 0.0649 | locus YER110C, stronger effect = lower value 0.0798 | locus YER111C, strain swi4, stronger effect = lower value 0.0774 | locus YER155C, strain BEM2 (second series), stronger effect = lower value 0.0923 | locus YER155C, strain BEM2, stronger effect = lower value 0.0729 | locus YER167W, strain BCK2, stronger effect = lower value 0.0524 | locus YFR010W, strain ubp6, stronger effect = lower value 0.0738 | locus YGL078C, strain dbp3, stronger effect = lower value 0.0809 | locus YGL086W, strain mad1, stronger effect = lower value 0.0599 | locus YGL167C, strain pmr1, stronger effect = lower value 0.0819 | locus YGL173C, strain kem1, stronger effect = lower value 0.0682 | locus YGL227W, strain vid30, stronger effect = lower value 0.0671 | locus YGL240W, strain doc1, stronger effect = lower value 0.0823 | locus YGL248W, strain PDE1, stronger effect = lower value 0.0477 | locus YGL253W, strain hxk2, stronger effect = lower value 0.0575 | locus YGR078C, strain PAC10, stronger effect = lower value 0.0515 and 0.0686 | locus YGR135W, strain pre9, stronger effect = lower value 0.0652 | locus YGR229C, strain SMI1, stronger effect = lower value 0.0559 | locus YGR252W, strain gcn5, stronger effect = lower value 0.156 | locus YHR013C, strain ard1, stronger effect = lower value 0.116 | locus YHR027C, strain rpn1, stronger effect = lower value 0.0661 | locus YHR030C, strain SLT2, stronger effect = lower value 0.0523 | locus YHR079C, strain IRE1 (second series), stronger effect = lower value 0.0634 | locus YHR094C, strain hxt1, stronger effect = lower value 0.0669 | locus YHR129C, strain ARP1, stronger effect = lower value 0.087 | locus YHR142W, strain chs7, stronger effect = lower value 0.0778 | locus YHR200W, strain rpn10, stronger effect = lower value 0.0666 | locus YIL066C, strain RNR3, stronger effect = lower value 0.0524 | locus YIL073C, strain SPO22, stronger effect = lower value 0.118 | locus YIL125W, strain kgd1, stronger effect = lower value 0.0847 | locus YIR030C, strain dcg1, stronger effect = lower value 0.0641 | locus YJL092W, strain hpr5, stronger effect = lower value 0.062 | locus YJL095W, strain BCK1 (second series), stronger effect = lower value 0.0654 | locus YJL095W, strain BCK1, stronger effect = lower value 0.0618 | locus YJL115W, strain asf1, stronger effect = lower value 0.0762 | locus YJL129C, strain trk1, stronger effect = lower value 0.0876 | locus YJL134W, strain LCB3, stronger effect = lower value 0.0487 | locus YJL154C, strain vps35, stronger effect = lower value 0.0637 | locus YJL164C, strain tpk1, stronger effect = lower value 0.0693 | locus YJL166W, strain qcr8, stronger effect = lower value 0.0646 | locus YJL168C, strain set2, stronger effect = lower value 0.064 | locus YJL187C, strain SWE1 (second series), stronger effect = lower value 0.0504
